# Test results published in the supplement of paper PMC6658780.
# Counter-ions that a name gives are not always drawn. ± gives the standard deviation of the averaged measurements.
# Key:
# [1] = test system: Klebsiella pneumoniae KPC-119; assay: percent growth inhibition of drug alone vs DMSO control; higher = more growth inhibition; details: antibiotic (0.125x MIC): none (0.1% DMSO)
# [2] = test system: Klebsiella pneumoniae KPC-119; assay: percent growth inhibition of drug + antibiotic vs DMSO control; higher = more growth inhibition
# [3] = antibiotic (0.125x MIC): colistin, 20 µM
# [4] = antibiotic (0.125x MIC): gentamicin, 7 µM
# [5] = antibiotic (0.125x MIC): gentamicin, 20 µM
# [6] = antibiotic (0.125x MIC): colistin, 7 µM
# [7] = antibiotic (0.125x MIC): meropenem, 7 µM
smiles,measurement,setting,value
"CC(C)NCC(O)c1ccc(O)c(O)c1 (single isomer, unassigned; (-)) [(-)-Isoproterenol hydrochloride]",percent growth inhibition of drug alone,[1]; 7 µM,0.335 ± 1.6%
same,percent growth inhibition of drug alone,[1]; 20 µM,1.39 ± 1.6%
same,percent growth inhibition,[2]; [3],0.725 ± 1.5%
O=C1NCCN1c1ncc([N+](=O)[O-])s1 [Niridazole],percent growth inhibition of drug alone,[1]; 7 µM,9.23 ± 8.8%
same,percent growth inhibition of drug alone,[1]; 20 µM,74.9 ± 13%
same,percent growth inhibition,[2]; [4],38.6 ± 6.3%
same,percent growth inhibition,[2]; [5],95.7 ± 4.1%
CC(C)Nc1cccnc1N1CCN(C(=O)c2cc3cc(NS(C)(=O)=O)ccc3[nH]2)CC1 [Delavirdine],percent growth inhibition of drug alone,[1]; 7 µM,-0.164 ± 2.9%
same,percent growth inhibition of drug alone,[1]; 20 µM,-1.86 ± 1%
same,percent growth inhibition,[2]; [6],-6.39 ± 0.99%
COc1cccc2c1C(=O)c1c(O)c3c(c(O)c1C2=O)C[C@@](O)(C(=O)CO)C[C@@H]3O[C@H]1C[C@H](N)[C@@H](O)[C@H](C)O1 [Epirubicin hydrochloride],percent growth inhibition of drug alone,[1]; 7 µM,-1.63 ± 2.7%
same,percent growth inhibition of drug alone,[1]; 20 µM,-0.106 ± 4.7%
same,percent growth inhibition,[2]; [6],-0.818 ± 0.78%
C/C(=C\C(=O)OCCCCCCCCC(=O)O)C[C@@H]1OC[C@H](C[C@@H]2O[C@H]2[C@@H](C)[C@H](C)O)[C@@H](O)[C@H]1O [Mupirocin],percent growth inhibition of drug alone,[1]; 7 µM,1.64 ± 1.8%
same,percent growth inhibition of drug alone,[1]; 20 µM,6.42 ± 0.11%
same,percent growth inhibition,[2]; [4],16.2 ± 3.3%
same,percent growth inhibition,[2]; [5],41.1 ± 2.1%
COc1cc(C)nc(-n2nc(C)cc2OC)n1 [Epirizole],percent growth inhibition of drug alone,[1]; 7 µM,-1.76 ± 0.66%
same,percent growth inhibition of drug alone,[1]; 20 µM,-0.885 ± 4.3%
same,percent growth inhibition,[2]; [6],55.5 ± 7.9%
same,percent growth inhibition,[2]; [3],-4.39 ± 3.8%
C[C@H]1c2cccc(O)c2C(=O)C2=C(O)[C@]3(O)C(=O)C(C(N)=O)=C(O)[C@@H](N(C)C)[C@@H]3[C@@H](O)[C@@H]21 [Doxycycline hydrochloride],percent growth inhibition of drug alone,[1]; 7 µM,15.8 ± 3%
same,percent growth inhibition of drug alone,[1]; 20 µM,35.7 ± 5.2%
same,percent growth inhibition,[2]; [6],42.8 ± 2.2%
same,percent growth inhibition,[2]; [3],91.4 ± 2.1%
COc1nc(C)nc(Cl)c1NC1=NCCN1 [Moxonidine],percent growth inhibition of drug alone,[1]; 7 µM,-0.572 ± 3.2%
same,percent growth inhibition of drug alone,[1]; 20 µM,-0.25 ± 3.1%
same,percent growth inhibition,[2]; [3],-7.57 ± 6.4%
CCCCCCCCCCCCCCCC[N+](C)(C)CCN(Cc1ccc(OC)cc1)c1ncccn1 [Thonzonium bromide],percent growth inhibition of drug alone,[1]; 7 µM,-1.94 ± 3.1%
same,percent growth inhibition of drug alone,[1]; 20 µM,2.72 ± 1.4%
same,percent growth inhibition,[2]; [3],98.2 ± 3.1%
CCN1CCC[C@H]1CNC(=O)c1c(O)c(Cl)cc(Cl)c1OC [Raclopride],percent growth inhibition of drug alone,[1]; 7 µM,-0.791 ± 2.4%
same,percent growth inhibition of drug alone,[1]; 20 µM,0.378 ± 5.2%
same,percent growth inhibition,[2]; [3],-4.39 ± 0.64%
CO[C@@]1(NC(=O)Cc2cccs2)C(=O)N2C(C(=O)O)=C(COC(N)=O)CS[C@@H]21 [Cefoxitin sodium salt],percent growth inhibition of drug alone,[1]; 7 µM,5.37 ± 2%
same,percent growth inhibition of drug alone,[1]; 20 µM,7.08 ± 6.2%
same,percent growth inhibition,[2]; [4],8.4 ± 13%
CCCCOC(=O)c1ccc(N)cc1 [Butamben],percent growth inhibition of drug alone,[1]; 7 µM,-0.672 ± 3.4%
same,percent growth inhibition of drug alone,[1]; 20 µM,-0.688 ± 0.36%
same,percent growth inhibition,[2]; [3],3.33 ± 3%
CC1COc2c(N3CCN(C)CC3)c(F)cc3c(=O)c(C(=O)O)cn1c23 (configuration not stated) [Ofloxacin],percent growth inhibition,[2]; [7],96.7 ± 3.1%
CCCCC(CC)CNC(=N)NC(=N)NCCCCCCNC(=N)NC(=N)NCC(CC)CCCC (configuration not stated) [Alexidine dihydrochloride],percent growth inhibition,[2]; [7],99.739 ± 0.078%
